High-throughput results from PubChem.
Six1-Eya2 inh = Six1/Eya2 interaction inhibition | Q15475+O00167 | AlphaScreen GST-Six1/His-Eya2 binding, biochemical; active compounds read low | activity change, % (test concentration not listed) | 0.56% of 360,000 active; in the data active means activity change below about -65%; inconclusive means mostly about -30% to -63%; further: on the % scale 0 is the no-effect control and ±100 the full control effect
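Homogeneous AlphaScreen proximity assay pairing GST-Six1 with His-tagged Eya2 (added as 5X mix: 250 nM and 500 nM) in 50 mM Tris pH 8.0, 300 mM NaCl, 1 mM TCEP. Glutathione donor and nickel acceptor beads; 1 h, 37 °C, dark.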
CBFb-RUNX1 inh = inhibitors of human CBF-beta and RUNX1 interaction. Potency, µM (doses to about 59.8 µM), without a hit: top-dose activity, negative = inhibition, actives largely listed as inhibitors. AID 1477. AlphaScreen CBFb-His/RUNX1-biotin binding, biochemical. 230,000 tested, under 10 active; further: % of control where 0% means no effect
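Compounds were screened at multiple concentrations against a preformed CBF-beta(His)/RUNX1(biotin) complex (30 nM of each) for 15 min at room temperature, followed by 90 min with nickel and streptavidin beads and AlphaScreen reading.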
RORg inh = ROR gamma (mouse) transcription inhibition. P51450. Drosophila S2 Gal4-RORgamma UAS-luciferase reporter, 20 h. Potency, µM (doses to about 53.6 µM), for inactives: at the top dose activity change, negative = inhibition, most hits filed as inhibitors. 5.4% of 310,000 active; further: potency means the concentration at half of the fitted maximal effect; on the % scale 0 is the no-effect control and ±100 the full control effect; nearly all actives have a fitted effect of over 60% in size
Target sequence (P51450 whole entry, looked up, the tested form may be a part): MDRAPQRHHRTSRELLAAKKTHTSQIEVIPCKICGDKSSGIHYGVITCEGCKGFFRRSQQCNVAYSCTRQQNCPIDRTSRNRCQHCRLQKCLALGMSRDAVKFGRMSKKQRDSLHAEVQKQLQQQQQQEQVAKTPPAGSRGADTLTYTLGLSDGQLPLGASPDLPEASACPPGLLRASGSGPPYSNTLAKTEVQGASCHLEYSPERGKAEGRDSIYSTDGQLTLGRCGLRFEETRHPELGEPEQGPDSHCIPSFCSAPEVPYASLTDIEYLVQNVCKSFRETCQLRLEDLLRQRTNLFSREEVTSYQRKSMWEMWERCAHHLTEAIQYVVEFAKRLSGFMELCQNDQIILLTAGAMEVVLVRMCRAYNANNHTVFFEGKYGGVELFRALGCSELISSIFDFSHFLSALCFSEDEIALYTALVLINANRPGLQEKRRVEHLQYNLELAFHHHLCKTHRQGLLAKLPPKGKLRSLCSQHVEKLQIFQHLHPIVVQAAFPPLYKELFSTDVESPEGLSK
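A Gal4/UAS one-hybrid system in insect cells: metallothionein-promoter Gal4–ROR gamma fusion plus Photinus luciferase reporter. Copper sulfate 700 uM final, 20 hr ambient incubation, luminescent detection after 10 min with reagent.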
CtBP-E1A blk = CtBP/E1A binding inhibition | AlphaScreen GST-E1A/His-CtBP binding, 1536-well; active compounds read low | activity change, % (no concentration beside the values) | 0.49% of 340,000 active; in the data active means activity change below about -65%; inconclusive means mostly about -30% to -63%; further: on the % scale 0 is the no-effect control and ±100 the full control effect
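Steps: dispense buffer (Tris pH 8.0, NaCl 300 mM, TCEP 1 mM, BSA, Tween 20); add 5X protein mix (GST-E1A, His-CtBP, 125 nM each); pin 23 nL compound; 2 h at 37 °C, dark; add 5X beads (50 ug/mL); 1 h; read.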
VP16 counter = counter-screen for ROR gamma inhibitors: Gal4-VP16 reporter | Potency, µM (series often up to 53.6 µM), for inactives: top-dose activity, negative = inhibition, usual class: inhibitors | 3.5% of 310,000 active | AID 2546 | Drosophila S2 Gal4-VP16 UAS-luciferase, luminescence, 20 h;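 further: Gal4-VP16 expression switched on by copper sulfate through the metallothionein promoter; potency means the concentration at half of the fitted maximal effect; on the % scale 0 is the no-effect control and ±100 the full control effect; nearly all actives have a fitted effect of over 50% in size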
MBNL1 CUG block = inhibitors of human MBNL1 binding to CUG repeat RNA. Q9NR56. TR-FRET MBNL1-His/biotin-(CUG)12 binding, 665/545 ratio. Potency, µM (series often up to 57.5 µM), for the others: at the top dose activity change, negative = inhibition, most hits filed as inhibitors. 0.036% of 280,000 active. AID 2675; active means well fitted inhibition curve with a large enough effect in the signal ratio, with a control signal flat, not every such curve was filed as active; inconclusive means small, poorly fitted or top-dose-only effect, or effect the other way, or a change in a side signal; inactive means no such curve, though single readings can be large or run the other way; the % refers to the signal ratio; further: potency means the concentration at half of the fitted maximal effect; on the % scale 0 is the no-effect control and ±100 the full control effect
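His-tagged MBNL1 binding to biotinylated (CUG)12 RNA was measured by TR-FRET using terbium anti-His antibody (0.055 ng/ul final) and streptavidin-XL665 (5 nM final). Compounds were titrated 92 nM to 58 uM; 60 min at room temperature.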
Starred values were filed as active, the others as inactive; u = inconclusive; x = not tested or not shown; [ ] = another dose, or the depositor's remark. Compounds with a hit are over-represented: about 5.5% of the library has one in this group of screens. Unless noted, the call rests on the fitted dose curve; in most records, active means well fitted curve in the direction sought with a large enough effect; inconclusive means small, poorly fitted or top-dose-only effect, or another doubt; inactive means no such curve, though single readings can be large; an effect the other way counts as inactive or inconclusive.

SMILES | Six1-Eya2 inh | CBFb-RUNX1 inh | RORg inh | CtBP-E1A blk | VP16 counter | MBNL1 CUG block
CC(=O)c1ccc2c(c1)N(Cc1ccccc1)C(=O)C(C)S2 (configuration not stated) | 1 | x | x | 4 | x | x
CCC1=NN(C(=O)COc2ccccc2)C(O)(c2ccc(Br)cc2)C1 (configuration not stated) | 0 | 7% | -12% | 2 | -12% | 3%
CCOC(=O)N1CCN([N+]([O-])=NOc2cc(O/N=[N+](\[O-])N(CC)CC)c([N+](=O)[O-])cc2[N+](=O)[O-])CC1 | x | -1% | 39% | x | 28% | x
CC(C)N(Cc1cn(C)nc1-c1cccc(Cl)c1)Cc1nccn1C | -2 | -2% | 7.9µM* | -6 | u | -12%
CCOC(=O)C1CCN(C(=S)Nc2cc(C)ccc2C)CC1 | -5 | -4% | 18µM* | -5 | u | -3%
COc1ccc(CC(=O)Nc2cccc(-c3nnc(-c4ccc(C)cc4)o3)c2)cc1OC | -1 | 6% | u | -1 | u | 6%
CC(=O)Nc1ccc(NC(=O)c2ccc(S(=O)(=O)N(C)c3ccccc3)cc2)cc1 | -7 | x | x | x | x | x
COCCCNC(=O)c1cc2cc(Br)ccc2oc1=O | 0 | -2% | 11% | 1 | -1% | u
Cc1cc(C)n(-c2nc(SCCN(C)C)c3c4c(sc3n2)COC(C)(C)C4)n1 | -12 | -2% | 5µM* | -15 | 7.1µM* | -13%
CC1CN(C(=S)Nc2ccc(Cl)cc2)CC(C)O1 (configuration not stated) | 3 | x | -43% | -1 | -25% | 0%
CC(=O)c1cccc(NC(=S)NCCCCc2ccccc2)c1 | -6 | 2% | -164% | -9 | u | -22%
CCOC(=O)C1=C(C)N=c2s/c(=C/c3cccc([N+](=O)[O-])c3O)c(=O)n2C1c1cc(OC)c(OC)c(OC)c1 (configuration not stated) | -70* | x | 7% | -80* | -15% | u
CC(C)N1C(=O)N(c2cccc(Cl)c2)C(C)(O)CC1(C)C (configuration not stated) | -4 | x | 7.9µM* | 8 | -3% | -3%
Nc1cccc2c1C(=O)N(C(=O)/C=C/c1cccc(F)c1)C2=O | -16 | 5% | u | -24 | 22µM* | u
COCC1CCN(C(=O)c2cc(COc3ccc(F)cc3Cl)on2)C1 (configuration not stated) | 3 | x | x | 2 | x | x
COc1cc(NC(=S)NCc2cccs2)cc(OC)c1 | -1 | -3% | 5µM* | 6 | 11µM* | x
COCCNC(=O)/C(C#N)=C/c1ccc(O)c([N+](=O)[O-])c1 | -7 | -2% | 2% | x | -20% | u
Cc1cccc(Nc2nnc(SCC3CCCCO3)s2)c1 (configuration not stated) | -3 | -3% | 10µM* | -5 | -11% | -14%
O=c1[nH]c(/C=C/c2ccccc2Cl)nc2ccccc12 | -4 | x | -4% | -3 | 15% | 2%
COc1ccc(CC2S/C(=N/N=C/c3ccc(O)cc3)NC2=O)cc1 (configuration not stated) | 0 | -9% | -32% | -1 | -5% | -7%
O=C(CNC(=O)c1ccccc1Br)N/N=C/c1cccs1 | -10 | x | 0% | x | 1% | u
O=C(Nc1nccs1)c1ccc2ccccc2c1 | -9 | x | 7.9µM* | -11 | 6.3µM* | 15%
c1ccc2c(c1)ncn2CCN1CCCCC1 | 4 | 11% | -6% | 5 | 2% | -14%
COc1ccc(/C=N/NC(=O)c2c(C)nc3ccc(Br)cn23)cc1OC | -2 | -2% | 5% | -4 | -19% | 10%
Cc1csc(NC(=O)c2cc([N+](=O)[O-])cc([N+](=O)[O-])c2)n1 | -15 | 8% | u | -13 | 2µM* | u
SMILES | Six1-Eya2 inh | CBFb-RUNX1 inh | RORg inh | CtBP-E1A blk | VP16 counter | MBNL1 CUG block
N#Cc1ccc(S(=O)(=O)N2CCN(CN3C(=O)CC4(CCCC4)C3=O)CC2)cc1 | 1 | x | x | 0 | x | x
CC1(C)CC(=O)C2=C(C1)Nc1ccccc1NC2 | 7 | 4% | 13µM* | 0 | 6% | 11%
CCc1nc(N2CCCCC2C)c2oc3ccccc3c2n1 (configuration not stated) | 3 | 5% | 18µM* | 4 | u | 4%
FC(F)Oc1ccc(NC(=S)N2CCN(Cc3ccccc3)CC2)cc1 | 6 | 24% | u | -21 | -6% | -1%
CCSc1cnc(-c2ccccc2)n1CC | -7 | -3% | 13µM* | -3 | -27% | -4%
Cc1ccc(-c2n[nH]c(=S)n2/N=C/c2ccc(C)o2)cc1 | -8 | -3% | 5µM* | 0 | 3.5µM* | 8%
COc1ccc(CNC(=S)Nc2ccccc2C)cc1 | -16 | 2% | 18µM* | -12 | 10µM* | 1%
CCCC(=O)NC(=S)Nc1cccc(Cl)c1N1CCCC1 | 0 | 6% | 1.3µM* | 7 | 7.1µM* | -6%
CC(C)(C)c1cc(C(=O)NNc2cc(C(F)(F)F)ccc2Cl)n(Cc2ccccc2)n1 | 9 | 6% | u | 7 | 8.9µM* | x
C[C@H](CCC(=O)NCC(=O)O)C1CC[C@H]2C3CC[C@@H]4C[C@H](O)CC[C@]4(C)C3C[C@H](O)[C@]12C (some centres not stated) | x | 14% | x | x | x | x
COc1ccc2ccccc2c1/C=N/NC(=S)NCCN1CCOCC1 | -25 | -9% | 4.5µM* | -12 | 4.5µM* | 19%
COC(=O)[C@H]1C[C@@H]2CC[C@@H](O)C[C@@H]2N1Cc1c(F)cccc1Cl | x | 11% | -8% | x | -1% | x
COc1cc(C(=O)O/N=C(\N)Cc2ccc([N+](=O)[O-])cc2)cc(OC)c1OC | -2 | 6% | -18% | -1 | u | u
CC1CC(C)CN(CCCNC(=O)c2ccc3c(c2)N(Cc2ccccc2)C(=O)c2ccccc2S3=O)C1 (configuration not stated) | -9 | x | 11µM* | x | -17% | -4%
c1ccc(-c2cn(C[C@H]3CC[C@@H]([C@@H]4CC[C@H](Cn5cc(-c6ccccn6)nn5)O4)O3)nn2)nc1 | -87* | x | -6% | -81* | -2% | -7%
COc1ccc(OCC(=O)N/N=C/c2ccncc2)cc1 | 7 | 8% | 3% | -1 | 1% | 19%
N#C/C(=C/c1cccnc1)c1ccccc1 | 4 | x | -33% | 6 | 5% | u
C[C@H](CO)N1C[C@H](C)[C@H](CN(C)Cc2ccncc2)OCc2ccccc2-c2c(n(C)c3ccccc23)C1=O | -1 | x | x | -5 | x | x
COc1ccc(NC(=S)/N=C(\N)Nc2nc(C)c3ccc(C)cc3n2)cc1 | u | -2% | 0.63µM* | -30 | 2µM* | -8%
O=[N+]([O-])c1ccc(S(=O)(=O)Nc2nc3ccccc3nc2Nc2ccccc2)cc1 | -8 | -4% | 8.9µM* | x | u | x
O=C(/C=C/c1ccc(F)cc1)NC(=S)N1CCN(Cc2ccccc2)CC1 | -17 | -8% | 2.5µM* | u | 7.1µM* | 2%
CCCc1sc(N/N=C/c2ccccn2)nc1-c1ccc(F)cc1 | -28 | -3% | 0.28µM* | 6 | 0.32µM* | -17%
O=C(CSc1ccccn1)N/N=C/c1ccccc1[N+](=O)[O-] | 1 | u | 18% | -5 | u | u
